From PubChem BioAssay
Shown are actives, neighbours in structure and some others; about 4.9% of the full set was active somewhere.
NALP1 yeast inh – inhibitors of NALP1 inflammasome in yeast; inhibition, % at 10 µM; S. cerevisiae NALP1/ASC/caspase-1 growth, X-gal OD620, 72 h; 280,000 tested, 0.61% active; AID 2071; in the data active = inhibition mostly above about 24%, no sharp cut-off; inactive = mostly below about 32%
SKKanGAS inh – blocks kanamycin growth of S. pyogenes SKKanGAS strain; inhibition, % at 7.5 µM; 300,000 tested, 1.3% active; BacTiter-Glo, 6 h;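 active = mean replicate score, as percent of positive control median, at least 50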;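 also: strain carries kanamycin resistance gene driven by streptokinase promoter and grows in 40 µg/ml kanamycin; loss of luminescence reflects streptokinase promoter inhibition or plain growth inhibition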
TIM10 inh – growth inhibitors of TIM10 yeast strain; 330,000 tested, 1.4% active; inhibition, % at 10 µM; S. cerevisiae TIM10 strain growth, BacTiter-Glo luminescence, 24 h;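 active = inhibition of 40% or more at the single tested concentration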;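 also: wild-type TIM10 isogenic control strain grown at permissive 25 °C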
NLRP3 yeast inh – blocks the NALP3 inflammasome reconstituted in yeast | 330,000 tested, 0.39% active | inhibition, % at 10 µM | Yeast reconstituted NLRP3/ASC/caspase-1, beta-gal luminescence, 24 h | AID 2825;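 active = inhibition of 50% or more; inactive = inhibition below 50%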
tim23-1 inh – inhibits growth of tim23-1 mutant yeast. 330,000 tested, 1.3% active. inhibition, % at 20 µM. S. cerevisiae tim23-1 growth, BacTiter-Glo luminescence, 24 h. AID 463212;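 active = growth inhibition of the mutant yeast at or above 50%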;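 also: temperature-sensitive mutant grown at 25 °C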
tim10-1 inh – tim10-1 yeast growth inhibition; AID 463190; inhibition, % at 20 µM; 330,000 tested, 2.2% active; S. cerevisiae tim10-1 ts strain growth, BacTiter-Glo, 24 h;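 active = inhibition of at least 40%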;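 also: mutant grown at 25 °C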
Of the large screens only hits and unclear results are named; the others gave an inactive call.

COc1ccc(NCc2ccc([N+](=O)[O-])s2)c(OC)c1	NALP1 yeast inh 52 (no result: SKKanGAS inh, TIM10 inh, NLRP3 yeast inh, tim23-1 inh, tim10-1 inh)
O=C(Nc1cccnc1)OC1CCCC1	none
CC(C)CCC(CCNCc1ccccn1)c1ccc(Cl)cc1 (stereo unspecified)	SKKanGAS inh 51
Cc1ccc(S(=O)(=O)N2c3ccccc3OCC2C(C)(C)C)cc1 (stereo unspecified)	SKKanGAS inh 58
CC(C)c1ccc(CN2CCN(C(=O)CCl)CC2)cc1	NALP1 yeast inh 59 (no result: SKKanGAS inh, TIM10 inh, NLRP3 yeast inh, tim23-1 inh, tim10-1 inh)
Cc1ccc(-c2nnn(CC(=O)Nc3nnc(C(C)C)s3)n2)cc1	NALP1 yeast inh 37.3
COc1ccc(Cn2c(=O)[nH]c3cc(C(=O)N4CCN(Cc5ccccc5)CC4)ccc3c2=O)cc1	NALP1 yeast inh 27
COc1cc(/C=N/Nc2nc(Nc3ccc(C)cc3)nc(-n3nc(C)cc3C)n2)cc(OC)c1OC	NALP1 yeast inh 42.3, SKKanGAS inh 74.0
CCOc1ccccc1Nc1ncnc2ccc(Br)cc12	none
CCOC(=O)c1sc(NC(=O)CNCc2ccccn2)c(C(=O)OCC)c1C	SKKanGAS inh 87.5
CCC1CCCCN1C(=O)CSc1nnc(-c2ccc(OC)cc2)o1 (stereo unspecified)	NALP1 yeast inh 44
COc1ccc(OC)c(-c2cc(C(F)(F)F)c3c(n2)sc2c(O)cc(=O)[nH]c23)c1	SKKanGAS inh 81
CCC(OC(=O)C1=Cc2ccccc2OC1)C(=O)NCc1ccco1 (stereo unspecified)	NALP1 yeast inh 33
Cc1onc(-c2ccccc2)c1C(=O)Nc1ccc(NC(=O)c2c(-c3ccccc3)noc2C)cc1	none (no result: NALP1 yeast inh)
O=C(Nc1nc(-c2ccccn2)cs1)Nc1ccc(F)cc1F	SKKanGAS inh 90
O=C(CN1CCC(n2nnc3cc(F)ccc32)CC1)N1CCCc2ccccc21	none
CCCCc1oc2ccccc2c1C(=O)c1cc(I)c(OCCN(CC)CC)c(I)c1	SKKanGAS inh 106.4 (no result: tim23-1 inh)
CC(=O)c1cccc(NCC(=O)N2CCN(S(=O)(=O)c3ccccc3)CC2)c1	none (no result: NALP1 yeast inh, SKKanGAS inh)
CSCC[C@@H](C(=O)O)N1Cc2ccccc2C1=O	NALP1 yeast inh 38.8
O=C(O)c1cccc(-c2ccc(/C=N/NC(=O)C3COc4ccccc4O3)o2)c1 (stereo unspecified)	none (no result: SKKanGAS inh)
C=CCn1c(=O)/c(=C/c2ccc(O)cc2)s/c1=C(/C#N)c1nnc2n1CCCCC2	none (no result: SKKanGAS inh)
COC(=O)c1ccc(CNC(=O)C2CCC(=O)N(CCc3ccccc3)C2)cc1 (stereo unspecified)	none
Cn1nccc1C(=O)N/N=C/c1c(O)ccc2ccccc12	none
O=c1oc2ccccc2c(O)c1Cc1cc(Cl)c2cccnc2c1O	SKKanGAS inh 84
CN(C)CCN(C(=O)/C=C/c1cccs1)c1nc2c(F)cc(F)cc2s1	NALP1 yeast inh 59.0
CCc1ccc(NC(=O)c2ccc(F)c(S(=O)(=O)NCC3COc4ccccc4O3)c2)cc1 (stereo unspecified)	SKKanGAS inh 50
Cc1cc(C(C)(C)C)cc(C)c1CCNC(=O)c1c(C)noc1C	none (no result: NALP1 yeast inh, SKKanGAS inh)
Cc1ccc(C2CC(c3cccs3)=NN2C(=O)c2ccc(Br)o2)cc1 (stereo unspecified)	SKKanGAS inh 88
CCCNC(=O)c1ccc(N2CCC3(CC2)CC(c2ccccc2)=NO3)c(NC(=O)c2ccco2)c1	SKKanGAS inh 50
Cc1ccc(-c2csc(NC(=S)NC(=O)/C=C/c3ccco3)n2)cc1	none
CCc1cccc(C)c1NC(=S)N(CCN(C)C)C(C)c1ccco1 (stereo unspecified)	none (no result: NALP1 yeast inh)
Oc1ccccc1C1CC(c2cccs2)=NC(c2ccc(Cl)cc2)N1 (stereo unspecified)	none
CC(=O)N(CC(C)C(=O)O)c1c(I)cc(I)c(N)c1I (stereo unspecified)	none (no result: NALP1 yeast inh, SKKanGAS inh)
COc1cc(O)c(CC=C(C)C)c(O)c1C(=O)CCc1ccc(O)cc1	SKKanGAS inh 97.7
CC1Cc2ccccc2N1C(=O)CSc1nncs1 (stereo unspecified)	none (no result: NALP1 yeast inh, SKKanGAS inh)
COc1ccc(NC(=O)Cn2cnc3c(cnn3C(C)(C)C)c2=O)cc1OC	NALP1 yeast inh 30.6
COc1ccc(Br)cc1/C=C/c1ccc2cccc(O)c2n1	SKKanGAS inh 100.3
CS(=O)(=O)n1nc(-c2ccc(Cl)cc2)nc1N	none
O=[N+]([O-])c1ccc(-c2ccn[nH]2)o1	NALP1 yeast inh 66.9
COCCn1c(-c2ccc(-c3ccc([N+](=O)[O-])cc3Br)o2)nc2c1c(=O)[nH]c(=O)n2CC(C)C	NALP1 yeast inh 22
Cc1ccc(NC(=O)Cn2cnc3c(cnn3C(C)(C)C)c2=O)cc1	none
Cc1ccc(S(=O)(=O)N2CCN(C(=O)COC(=O)COc3ccccc3)CC2)cc1	NALP1 yeast inh 29
Cc1ccc2sc(NNC(=O)c3cc(-c4cccs4)nc4ccccc34)nc2c1C	SKKanGAS inh 90.2 (no result: TIM10 inh, NLRP3 yeast inh, tim23-1 inh, tim10-1 inh)
Cc1c(C(=O)OC2CCC(C)CC2)[nH]c2c1C(=O)CCC2 (stereo unspecified)	none
O=C(N/N=C/c1c(O)ccc2ccccc12)c1ccc(Br)o1	SKKanGAS inh 106
COc1cccc2c1cc1c(=O)n(CC(=O)NCCCN3CCN(C)CC3)nc(C)n12	none
N#Cc1c(-c2ccc(F)cc2)cc(-c2cccnc2)nc1N	none
CCOC(=O)C(NC(=O)c1ccccc1Cl)(Nc1ccc(C)c(C)c1)C(F)(F)F (stereo unspecified)	none
COc1ccc(/C=C2\SC(=S)N(NC(=O)c3ccncc3)C2=O)cc1OC	none
C(=N\N=C\c1ccccc1)/c1ccccc1	NALP1 yeast inh 35.6
Cc1nnc2sc(-c3cccc(F)c3)nn2c1=O	none
S=C(NCc1cccs1)Nc1ccccc1Cl	none
COc1cc(/C=C2/SC(=S)N(Cc3ccccc3)C2=O)cc(Cl)c1O	SKKanGAS inh 73 (no result: TIM10 inh, NLRP3 yeast inh, tim23-1 inh, tim10-1 inh)
Cc1ccc(-n2c3c(c(=O)[nH]c2=S)C(C(F)(F)F)(C(F)(F)F)NC(=O)N3)cc1	NALP1 yeast inh 41
O=C(Nc1cccc(S(=O)(=O)N2CCCCC2)c1)c1ccccc1NS(=O)(=O)c1ccc(F)cc1	none
COc1ccc(C2NCCc3c2[nH]c2ccccc32)cc1CSc1nc2ccccc2s1 (stereo unspecified)	NALP1 yeast inh 57 (no result: TIM10 inh, NLRP3 yeast inh, tim23-1 inh, tim10-1 inh)
CSc1nc(Sc2ccccc2Cl)c2ccccc2n1	SKKanGAS inh 59
COc1ccc(OC)c(C2=NOC(C(=O)Nc3cc(C)on3)C2)c1 (stereo unspecified)	NALP1 yeast inh 34
O=C(Cn1ncn2nc(-c3ccccc3)cc2c1=O)NCc1ccccn1	none
O=C(CNC(=O)c1cccs1)N/N=C/c1c[nH]c2ccccc12	none
O=C(NCc1ccc2c(c1)OCO2)c1cc2n(n1)C(C(F)(F)F)CC(c1ccc3c(c1)OCO3)N2 (stereo unspecified)	none
CC(C)(C)c1ccc(C(=O)Nc2nnc(C3=COCCO3)o2)cc1	SKKanGAS inh 80
C/C(=C\C(=O)c1ccc(Br)cc1)NNC(=O)c1ccccc1	none (no result: NALP1 yeast inh)
CC(=O)Oc1ccc(/C=C/c2nc3ccccc3c(=O)o2)cc1	none
